We go through eight compounds from PubChem BioAssay AID1212 (NMMLSC, 2008).

As usually defined, the inhibition is how much of the control response was suppressed.

Calls of active or inactive are those of the source.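 The calls were made as follows: active = blocks over 60% of fluorescent estradiol binding at 10 µM; inactive = the rest.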

This assay concerns the target G-protein coupled estrogen receptor 1 (Homo sapiens) (UniProt Q99527). The assay can be described thus: GPR30 competitive binders vs fluorescent estrogen, primary screen, cell-based, Cos7 GPR30-GFP, flow cytometry, 10 µM (AID 1212). The note with it: fluorescent estrogen competition, at 10 µM; active compounds read high. On the technique in general: A flow cytometer gives signals particle by particle.
With `CCNCC1(c2ccc(OC)c(OC)c2)CCCC1`, the inhibition was 7% (inactive). With `O=C1C2CCN(CC2)C1Cc1ccc(O)cc1` (stereo not drawn), the result was inactive. Regarding `COc1ccc(C2(CN)CCCC2)cc1`, the inhibition was 10% (inactive). Regarding `COc1ccc2[nH]cc(CCN=C(N)N)c2c1`, the outcome was inactive.

As to `CC1(C)CC(CCNCc2ccc3c(c2)OCO3)(Cc2ccccc2)CCO1` (stereo not drawn), the compound was classed as inactive. As for `COc1cc2c(cc1OC)CC(C)(C)NC2`, the inhibition is 3% (inactive). In the case of `COc1ccc(C2(CN)CCCC2)cc1OC`, the compound was called inactive. For the compound `N=c1c[n+](CCc2ccc(O)cc2)[n-]o1`, the call was inactive.
